Source: PubChem
Rows were chosen to be rich in hits. Some 2.3% of all compounds tested hit in one or more screens of this group.
ADAM10 inh: human ADAM10 inhibitors, primary screen, biochemical, QFRET, HTS | inhibition, % at 7 µM | Disintegrin and metalloproteinase domain-containing protein 10 (Homo sapiens), O14672 | actives 0.62% (n = 370,000) | recombinant ADAM10, EDANS/DABCYL FRET peptide cleavage, 3 h | AID 720582, 2013;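 active = inhibition above a per-campaign cutoff equal to the mean of compounds falling between control-based bounds plus 3 SD, cut at about 20% in these data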;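 also: 0% = DMSO wells while the 100% control is not disclosed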
proKLK7 act: proKLK7 zymogen activators, primary screen, biochemical, fluorescence intensity | activation, % at 7 µM | purified proKLK7, EDANS-DABCYL substrate fluorescence; 100% is mature enzyme control, 0% vehicle | AID 652039, 2013 | actives 0.9% (n = 370,000) | Kallikrein-7 (Homo sapiens), P49862;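 active = activation above the mean of all tested compounds plus 3 SD, computed per campaign excluding outliers beyond control limits, cut at about 13% in these data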
Target sequence (P49862 whole entry, looked up): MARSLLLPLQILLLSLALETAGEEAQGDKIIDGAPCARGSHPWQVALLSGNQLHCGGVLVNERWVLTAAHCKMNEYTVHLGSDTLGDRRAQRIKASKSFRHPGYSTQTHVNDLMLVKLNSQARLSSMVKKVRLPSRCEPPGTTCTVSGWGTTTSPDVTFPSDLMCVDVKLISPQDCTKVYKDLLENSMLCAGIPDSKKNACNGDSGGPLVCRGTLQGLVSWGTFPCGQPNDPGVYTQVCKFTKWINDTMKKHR
ADAM17 inh: ADAM17 inhibitors, primary screen, biochemical, QFRET; recombinant ADAM17, EDANS/DABCYL FRET peptide cleavage; inhibition, % at 6.95 µM; actives 0.83% (n = 370,000); AID 720648, 2013;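 active = inhibition above the mean of compounds lying between control limits plus 3 SD, set per campaign, cut at about 8.5% in these data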;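 also: 0% = DMSO-only wells as the low control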
V-ATPase pH: regulators of yeast V-ATPase proton pumping, primary screen, pHLuorin cytosolic pH fluorescence | S. cerevisiae | response, % at 10 µM | actives 0.37% (n = 350,000) | AID 504577, 2011; in the data active = response mostly above about 7.3%, no sharp cut-off; inactive = mostly below about 5.4%; also: actives read high
V-ATPase pH SP: yeast V-ATPase proton pumping modulators, confirmation, S. cerevisiae, pH-sensitive GFP, second cherry-pick; shares compounds with V-ATPase pH; S. cerevisiae pHLuorin cytosolic pH, V-ATPase proton transport; AID 602197, 2012; response, % at 10 µM; actives 2% (n = 980); in the data active = response above about 24%;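 also: plate controls were vehicle wells for no effect and positive control wells for full effect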
* hit, by the source's call; i = inactive; nt = not tested or not shown.

SMILES	ADAM10 inh	proKLK7 act	ADAM17 inh	V-ATPase pH	V-ATPase pH SP
CCOC1=C2[C@@H](CN(S(=O)(=O)c3ccc(C)cc3)[C@H]2c2ccc(Cl)cc2)[C@H]2C(=O)N(c3ccccc3)C(=O)[C@H]2C1	-4	0	-4	nt	nt
CC(=O)Nc1nc(N2C(=O)c3ccccc3C2=O)n(-c2ccccc2)n1	-8	0	-1	7.0*	-1
CCN(CC)C(=O)CSc1nnc(-c2ccccc2)o1	-3	0	-6	-1	2
O=C(CCCSc1nnc(SCCCC(=O)c2ccc(F)cc2)s1)c1ccc(F)cc1	-6	0	-4	-3	1
C[C@@H]1[C@@H](c2ccccc2)OC(O)([C@H](Cc2ccccc2)NC(=O)OC(C)(C)C)CN1C (stereo partly specified)	2	nt	0	nt	nt
O=C(Oc1coc(CSc2nnc(NC(=O)c3cccs3)s2)cc1=O)c1ccccc1	5	0	3	9.3*	-3
FC(F)(F)c1ccccc1CN1CCCc2nc(-c3ccccc3)ccc21	-69	1	-18	nt	nt
CC1(c2nnnn2Cc2ccccc2)CSCC(=O)N1Cc1cccs1 (stereo unspecified)	3	0	2	nt	nt
CCCn1c(=O)c2sccc2n2c(CCCC(=O)NC3CCN(Cc4ccccc4)CC3)nnc12	-2	0	-2	10*	-1
N#Cc1cnc2ncnn2c1-c1ccccc1	-4	0	1	-3	nt
C=CCOC(=O)C(C#N)c1nc2ccccc2nc1N1CCN(c2ccccc2OC)CC1 (stereo unspecified)	-18	-1	-11	-1	nt
O=C(NCCc1ccccc1)O[C@H]1CC[C@@]23CCCN2C(=O)CCC[C@H]3C1	-1	nt	-2	nt	nt
Cc1onc(-c2ccccc2Cl)c1-c1nc(-c2ccncc2)no1	0	0	4	21*	nt
CCN(CC)C(=O)[C@H]1C[C@H](CC(=O)NCCCn2ccnc2)C(=O)N2CCc3c([nH]c4cc(CCC(=O)N(C)C)ccc34)[C@]12C	-17	1	-5	1	nt
Cc1ccccc1N1CCN(C2=Nc3ccccc3Sc3ccccc32)CC1	-6	-1	-2	nt	nt
CCCCCOc1ccc(C(C)(O)C(CN2CCOCC2)c2ccccc2)cc1 (stereo unspecified)	14	0	-1	14*	-1
COc1ccc(CCn2cnn3c(=O)c4ccccc4nc3c2=O)cc1OC	5	0	0	nt	nt
COc1ccccc1[C@H]1C(c2ccc(F)cc2)=NN(c2ccccc2)[C@@H]1CO	i	-58	i	3	nt
O=C(C(=O)N1CCC(CNC(=O)c2cccs2)CC1)c1cc2ccccc2o1	3	0	-1	nt	nt
N#CCc1c(C#N)c(N)nc(N2CCCC(O)C2)c1C#N (stereo unspecified)	-34	-47	-11	11*	0
c1ccc(COCCCn2cc(-c3ccccc3)nn2)cc1	-8	0	3	10*	-2
Nc1nc(-c2ccc3c(c2)CCCC3)cs1	10	1	-3	3	nt
COCc1cc(N2CCN(C(=O)OC(C)(C)C)C[C@H]2C)ccc1N1CCN(Cc2ccccc2)[C@@H](C)C1	-6	0	-5	nt	nt
CC(=O)c1c(C)[nH]c(C(=O)NCc2cccc(Cl)c2)c1C	1	1	5	9.6*	-2
Cc1ccc(NC(=O)OCCCN2C(=O)CCC23CCC(C)CC3)cc1 (stereo unspecified)	8	0	5	nt	nt
SMILES	ADAM10 inh	proKLK7 act	ADAM17 inh	V-ATPase pH	V-ATPase pH SP
CC(=O)N1N=C(c2ccccc2)OC1(C)CC(=O)Nc1ccccc1 (stereo unspecified)	-8	0	-1	8.3*	0
COc1cccc2cc(C(=O)NCC3CCCO3)c(=O)oc12 (stereo unspecified)	-10	-6	-12	3	nt
O=C(C/C(=N/O)c1ccccc1O)C(F)F	2	0	-3	26*	-2
COc1cc2c(=O)c(-c3ccc(O)cc3)coc2cc1OC1OC(CO)C(O)C(O)C1O (stereo unspecified)	-44	1	-15	9.6*	4
Cn1cc(/C=C/c2cc[n+](C)cc2)c2cc(F)ccc21	nt	nt	nt	3	nt
CCN1CCN(C(=O)c2cc(S(=O)(=O)Nc3ccc(S(C)(=O)=O)cc3)ccc2Cl)CC1	-5	0	-4	10*	1
O=C(C(=O)N1CCC(CNS(=O)(=O)c2ccc(F)c(F)c2)CC1)c1cc2ccccc2o1	-1	0	-2	nt	nt
